Structures can show the parent of a compound that is named as a salt.
These compounds were tested on Danio rerio larvae (5 dpf) (assay: optomotor response to red moving lines, difference vs DMSO (percentage points (treated minus DMSO)); higher = more of the behaviour than the DMSO vehicle control). Conditions: 10 µM; exposure time: 3 h pre-incubation + 3 h imaging.
Experimental: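 5-dpf wild-type zebrafish larvae were imaged in 96-well plates. They were treated with 190 Tocris FDA-approved drugs at 10 µM (1 µl/ml DMSO) for 3 h before and 3 h during imaging at 28.5 °C, 48 larvae per drug. Automated image analysis gave % time moving and optomotor responses. Values are drug group mean minus DMSO vehicle mean (n=844), in percentage points, for 10 behaviours.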

SMILES	optomotor response to red moving lines
OCCOCCN1CCN(C2=Nc3ccccc3Sc3ccccc32)CC1 [Quetiapine hemifumarate]	6.92
CN(CCOc1ccc(CC2SC(=O)NC2=O)cc1)c1ccccn1 (stereo not given) [Rosiglitazone]	-2.8
O=c1n(CCCN2CCN(c3cccc(Cl)c3)CC2)nc2ccccn12 [Trazodone hydrochloride]	14.6
CNC(=O)c1ccccc1Sc1ccc2c(/C=C/c3ccccn3)n[nH]c2c1 [Axitinib]	1.5
Cc1nc(Nc2ncc(C(=O)Nc3c(C)cccc3Cl)s2)cc(N2CCN(CCO)CC2)n1 [Dasatinib]	-9.17
CCOC(=O)C1=C(C)NC(C)=C(C(=O)OC)C1c1cccc(Cl)c1Cl (stereo not given) [Felodipine]	4.89
NC(=O)OCC(COC(N)=O)c1ccccc1 [Felbamate]	-9.28
Nc1nc(F)nc2c1ncn2[C@@H]1O[C@H](CO)[C@@H](O)[C@@H]1O [Fludarabine]	-10.8
CN(CCOc1ccc(NS(C)(=O)=O)cc1)CCc1ccc(NS(C)(=O)=O)cc1 [Dofetilide]	-14.2
O=C(O)CCCc1ccccc1 [Sodium 4-Phenylbutyrate]	3.33
CC(=O)Oc1cc2c(s1)CCN(C(C(=O)C1CC1)c1ccccc1F)C2 (stereo not given) [Prasugrel]	5.97
C=C1[C@H](CO)[C@@H](O)C[C@@H]1n1cnc2c(=O)[nH]c(N)nc21 [Entecavir]	1.68
CN1CC[C@@H](NC(=O)Nc2ccc(C#N)cc2)C[C@@H]1c1nc2ccccc2[nH]1	-0.356
O=C(O)C[C@H](O)C[C@H](O)/C=C/c1c(C2CC2)nc2ccccc2c1-c1ccc(F)cc1 [Pitavastatin calcium]	3.56
CN(C)CC/C=C1/c2ccccc2COc2ccc(CC(=O)O)cc21 [Olopatadine hydrochloride]	19
COc1c(C)c2c(c(O)c1C/C=C(\C)CCC(=O)O)C(=O)OC2 [Mycophenolic acid]	-3.36
CC1=Nc2ccc(Cl)cc2S(=O)(=O)N1 [Diazoxide]	0.599
NS(=O)(=O)c1cc2c(cc1Cl)NC(C1CC3C=CC1C3)NS2(=O)=O (stereo not given) [Cyclothiazide]	-6.66
CCCN(CCC)S(=O)(=O)c1ccc(C(=O)O)cc1 [Probenecid]	-2.21
CC[C@H](C)C(=O)O[C@H]1C[C@@H](C)C=C2C=C[C@H](C)[C@H](CC[C@@H]3C[C@@H](O)CC(=O)O3)[C@H]21 [Lovastatin]	-6.33

SMILES	optomotor response to red moving lines
Cc1nc(-c2ccc(OCC(C)C)c(C#N)c2)sc1C(=O)O [Febuxostat]	-1.5
CCOc1ccccc1OCCN[C@H](C)Cc1ccc(OC)c(S(N)(=O)=O)c1 [Tamsulosin hydrochloride]	-6.78
CC(=O)S[C@@H]1CC2=CC(=O)CC[C@]2(C)[C@H]2CC[C@@]3(C)[C@@H](CC[C@@]34CCC(=O)O4)[C@H]12 [Spironolactone]	11.7
C[C@H]1O[C@H](O[C@H]2[C@H](O)[C@@H](O)[C@@H](O[C@H]3[C@H](O)[C@@H](O)C(O)O[C@@H]3CO)O[C@@H]2CO)[C@H](O)[C@@H](O)[C@@H]1N[C@H]1C=C(CO)[C@@H](O)[C@H](O)[C@H]1O (stereo not given in full) [Acarbose]	6
CCOC(=O)[C@H](CCc1ccccc1)N[C@H]1CCc2ccccc2N(CC(=O)O)C1=O [Benazepril hydrochloride]	13
CCCCC(=O)N(Cc1ccc(-c2ccccc2-c2nnn[nH]2)cc1)[C@H](C(=O)O)C(C)C [Valsartan]	7.8
CCc1nc(N)nc(N)c1-c1ccc(Cl)cc1 [Pyrimethamine]	8.52
COc1cc2nc(N3CCN(C(=O)c4ccco4)CC3)nc(N)c2cc1OC [Prazosin hydrochloride]	-6.9
OCCN(CCO)c1nc(N2CCCCC2)c2nc(N(CCO)CCO)nc(N3CCCCC3)c2n1 [Dipyridamole]	-6.85
CC(C)(C)NC(=O)[C@@H]1C[C@@H]2CCCC[C@@H]2CN1C[C@@H](O)[C@H](Cc1ccccc1)NC(=O)[C@H](CC(N)=O)NC(=O)c1ccc2ccccc2n1 [Saquinavir mesylate]	-16.6
Cc1nnc(C(C)C)n1C1C[C@H]2CC[C@@H](C1)N2CC[C@H](NC(=O)C1CCC(F)(F)CC1)c1ccccc1 (stereo in doubt) [Maraviroc]	-6.34
C[C@H](Cc1cc2c(c(C(N)=O)c1)N(CCCO)CC2)NCCOc1ccccc1OCC(F)(F)F [Silodosin]	6.25
OCc1cc(C(O)CNCCCCCCOCCCCc2ccccc2)ccc1O (stereo not given) [Salmeterol xinafoate]	5
CC(C)[C@H]1CC[C@H](C(=O)N[C@H](Cc2ccccc2)C(=O)O)CC1 [Nateglinide]	12.8
CC(=O)O[C@H]1C(=O)[C@@]2(C)[C@H]([C@H](OC(=O)c3ccccc3)[C@]3(O)C[C@H](OC(=O)[C@H](O)[C@@H](NC(=O)c4ccccc4)c4ccccc4)C(C)=C1C3(C)C)[C@]1(OC(C)=O)CO[C@@H]1C[C@@H]2O [Taxol]	6.51
CN1CCC[C@@H]1CCO[C@](C)(c1ccccc1)c1ccc(Cl)cc1 [Clemastine fumarate]	16.7
C#CCN[C@@H]1CCc2ccccc21 [Rasagiline mesylate]	16.9
CCCCc1nc(Cl)c(CO)n1Cc1ccc(-c2ccccc2-c2nnn[nH]2)cc1 [Losartan potassium]	-6.11
O=C(Nc1c(Cl)cncc1Cl)c1ccc(OC(F)F)c(OCC2CC2)c1 [Roflumilast]	0.247
C[C@@H]1C[C@H]2[C@@H]3CCC4=CC(=O)C=C[C@]4(C)[C@@]3(F)[C@@H](O)C[C@]2(C)[C@@]1(O)C(=O)CO [Dexamethasone]	-2.54

Source: the supplement of paper PMC9023506
